An excerpt weighted towards active compounds, which were near 4.2% of everything screened.
Mtb FBA inh: inhibitors of M. tuberculosis fructose-bisphosphate aldolase | P9WQA3 | purified M. tuberculosis FBA, fluorescence read-out | inhibition, % at 1 µM | 2.3% of 360,000 active | AID 588726; in the data active = inhibition above about 27%;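 note: 0% = vehicle and 100% = reference inhibitor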
Target sequence (P9WQA3 whole entry, looked up): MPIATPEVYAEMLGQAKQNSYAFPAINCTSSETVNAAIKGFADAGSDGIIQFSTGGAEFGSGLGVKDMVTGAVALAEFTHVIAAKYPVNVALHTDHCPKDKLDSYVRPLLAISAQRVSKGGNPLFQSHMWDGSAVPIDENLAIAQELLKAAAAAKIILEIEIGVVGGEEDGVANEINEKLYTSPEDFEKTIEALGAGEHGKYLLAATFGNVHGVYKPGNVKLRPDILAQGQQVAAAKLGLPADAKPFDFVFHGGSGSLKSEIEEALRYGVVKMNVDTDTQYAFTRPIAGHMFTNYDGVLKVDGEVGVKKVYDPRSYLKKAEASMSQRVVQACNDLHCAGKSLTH
GDH-TPI counter: counter-screen for M. tuberculosis FBA inhibitors: GDH-TPI coupled enzymes | GDH-TPI coupled enzyme counterscreen, NADH absorbance | inhibition, % at 4.8 µM | 1.2% of 360,000 active | AID 588335;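 note: 0% = DMSO wells and 100% = wells lacking the enzyme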
CCHF vOTU inh: blocks the CCHF virus ovarian tumor domain protease | 0.55% of 370,000 active | inhibition, % at 11.5 µM | CCHFV vOTU protease, Pep-AMC fluorescence; note: 0% = vehicle wells with enzyme and 100% = no enzyme wells
RecA intein inh: inhibitors of M. tuberculosis RecA intein splicing | P9WHJ3 | cell-free RecA intein splicing, fluorescence | inhibition, % (concentration not given with the values) | 0.75% of 290,000 active | AID 2221; in the data active = inhibition above about 30%;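 note: 0% = vehicle wells and 100% = reference inhibitor control wells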
* hit, by the source's call; . = no result given; + = active, no number. Cut-off read from the data, not from the text of the source, unless noted: active = inhibition above about 30%; inactive = the rest.

SMILES	Mtb FBA inh	GDH-TPI counter	CCHF vOTU inh	RecA intein inh
CCOC(=O)c1cc2c(=O)n3ccccc3nc2n(CCCOC)c1=NC(C)=O	+	19	-300	.
CCN(CC)CCOc1ccc(C=NNc2nc3c([nH]2)c(=O)n(C)c(=O)n3C)cc1	0	44*	10	.
Cc1c(Cl)cccc1NC(=O)CC1NCCNC1=O (centres undefined)	+	-9	27	-1
Cc1c(OCC(=O)N2CCC(C(=O)NCCCC(=O)O)CC2)ccc2c1oc(=O)c1ccccc12	133*	5	-121	-2
CCCCn1c(N)c(N(C)C(=O)c2cc3c(F)cccc3s2)c(=O)[nH]c1=O	-1	-4	1	.
CCOC(=O)CCc1c(C)c2ccc(OC3CCCCC3=O)c(C)c2oc1=O (centres undefined)	23	8	-17	-2
COCCNc1oc(-c2ccc(C)cc2)nc1C#N	200*	23	-28	-1
CCOC(=O)NC(=O)c1cn(Nc2ccccc2C(F)(F)F)c(=O)[nH]c1=O	-1	3	-9	-3
COc1ccc(C[N+]2=C(N)NC3=C(C)Cn4c(=O)n(-c5ccccc5)c(=O)n4C3C2)c(OC)c1 (centres undefined)	.	.	-2	.
CCOC(=O)C1=CCN(S(=O)(=O)c2ccccc2C)C1c1ccc(Cl)cc1 (centres undefined)	3	.	18	.
Cc1cccc(NS(=O)(=O)c2ccc(C(C)(C)C)cc2)n1	23	10	10	0
C=CCN1[C@H](C#N)[C@@H](c2ccccc2)[C@H]1CO	.	.	-5	.
Nc1nc(NCc2ccco2)nc(NCCO)c1[N+](=O)[O-]	-5	32*	1	0
CCOc1cc(C(=O)N2CCCN(C)CC2)cc(OCC)c1OCC	-4	29	1	0
Cc1cc(/C=C2/NC(=O)NC2=O)c(C)n1-c1ccc(N2CCOCC2)cc1	2	34*	10	-16
Cc1cc(N2CCC(C)CC2)nc(-c2ccccc2O)n1	7	38*	4	4
COc1ccc2c(c1)c1ncn(CC3CCCO3)c(=O)c1n2C (centres undefined)	+	15	-134	-3
Cc1ccc(OCC(=O)N(Cc2nnc(-c3ccccc3Cl)o2)C2CC2)cc1C	-2	-5	-1	.
CNC(=O)c1ccc(Nc2nnc(-c3ccc(C(N)=O)cc3)c3ccccc23)cc1	1	39*	-9	-5
COc1cc(C2C(C#N)=C(N)Oc3n[nH]c(-c4cccs4)c32)cc(OC)c1O (centres undefined)	-9	11	-3	11
CCN(C(=O)c1cc2c(=O)n3ccccc3nc2n1C)C1CCCCC1	+	1	-313	-206
Cc1ccc(-c2cc(-c3ccc(C)cc3)[n+](-c3ccccc3)c(-c3ccc(C)cc3)c2)cc1	11	25	.	24
O=C(CCNC(=O)c1ccc(Cl)cc1)Nc1ccccc1N1CCCC1	-2	-2	11	-2
Cc1ccc(C(=O)N/N=C\c2ccc(-c3ccc(Cl)c(Cl)c3)o2)cn1	4	63*	-4	1
COc1cc(-c2cc(C(=O)NCCc3ccc(S(N)(=O)=O)cc3)c3ccccc3n2)cc(OC)c1OC	-2	22	17	0
SMILES	Mtb FBA inh	GDH-TPI counter	CCHF vOTU inh	RecA intein inh
Cc1cccn2c(=O)c3cc(C(=O)NCC4CCCO4)c(=N)n(Cc4cccnc4)c3nc12 (centres undefined)	+	13	-270	.
CCc1nc2ccc(C(=O)NCCCN3CCCC3=O)cn2c1N(CC)CCOC	-3	8	-4	.
Cn1ccnc1C(O)(c1ccccc1)c1ccccc1	0	-3	19	0
CCOC(=O)c1c(NC(=O)c2ccc(N3C(=O)[C@@H]4[C@H](C3=O)[C@H]3C=C[C@@H]4C3)cc2)sc2c1CC(C)CC2 (some centres undefined)	137*	1	-3	-6
CCc1cccc(N(CC(=O)NC2CCCCC2)C(=O)c2csnn2)c1	0	6	8	.
O=C1CS/C(=N/N=C/c2ccncc2)N1	-3	30	0	0
COc1ccc(S(=O)(=O)Nc2ccc3c(c2)C(=O)N([C@H](C)CO)C[C@H](C)[C@@H](CN(C)Cc2ccncc2)OCCCC[C@@H](C)O3)cc1	-3	0	-2	.
Cc1c(C)c2ccc(OC(C)C(=O)NC3CC(C)(C)NC(C)(C)C3)cc2oc1=O (centres undefined)	123*	12	-24	-1
C#CCn1c(=NC(=O)c2cccs2)sc2cccc(OC)c21	6	31*	-17	-5
CCN(C(=O)c1c(C)cc(=O)oc1C)c1ccc2c(c1)OCO2	0	9	1	3
O=C1c2ccccc2NC(c2ccccn2)N1c1ccc(Cl)cc1 (centres undefined)	18	-2	-62	-6

Bioassay records (PubChem BioAssay)
